Results taken from PubChem BioAssay (EPA / NIEHS).
Results filed as inconclusive are left out. Active and inactive are the calls of the source. How the source made its calls: active means hit-call score of the fitted dose curve at least 0.9, where 1 is the maximum; inconclusive means response in the unintended direction; inactive means score below 0.9.

target: Androgen Receptor/SRC-1 Co-activator, AR (gene 367) (UniProt P10275); test: OT_AR_ARSRC1_0960: Odyssey Thera (OT) 16-hour HEK293T Protein-Complementation Assay for Androgen Receptor/SRC-1 Co-activator (AID 2283353);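 further: actives raise the signal above DMSO so potency reflects increased AR and SRC-1 complex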
Procedure, shortened: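 Interaction of AR with SRC-1 was followed by YFP fragment complementation in HEK293T cells after 16 h of dosing. Gain of nuclear-over-cytoplasmic 488 nm fluorescence against DMSO controls defined activity.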

Row | SMILES | outcome
1 | CCCCCCC(C)OC(=O)CCCCC(=O)OC(C)CCCCCC (stereo unspecified) | inactive
2 | CNC(=S)NC | inactive
3 | [Co] | inactive
4 | CCCCCCOC(=O)c1ccccc1O | inactive
5 | CN(C)Cc1ccccc1O | inactive

target: Androgen Receptor/SRC-1 Co-activator, AR (gene 367) (UniProt P10275); test: OT_AR_ARSRC1_0480: Odyssey Thera (OT) 8-hour HEK293T Protein-Complementation Assay for Androgen Receptor/SRC-1 Co-activator (AID 2283354);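 further: hits raise the complementation signal above DMSO so AC50 marks enhancers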
Procedure, shortened: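 HEK293T cells stably expressing AR and SRC-1 fused to Venus YFP fragments, imaged 8 h after dosing. Complementation fluorescence scored as nuclear/cytoplasmic ratio at 488 nm in at least 400 cells per image; gain fitted versus DMSO.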

Row | SMILES | outcome
6 | CCCCCCC(C)OC(=O)CCCCC(=O)OC(C)CCCCCC (stereo unspecified) | inactive
7 | CNC(=S)NC | inactive
8 | [Co] | inactive
9 | CCCCCCOC(=O)c1ccccc1O | inactive
10 | CN(C)Cc1ccccc1O | inactive

target: Estrogen receptor (Homo sapiens) + Estrogen receptor beta (Homo sapiens) (UniProt P03372+Q92731); test: OT_ER_ERaERb_1440: Odyssey Thera (OT) 24-hour HEK293T Protein-Complementation Assay for Estrogen Receptor-alpha/-beta Homodimer (AID 2283356);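 further: heteromer of ER alpha and ER beta binding domains; hits raise reporter fluorescence and both agonists and antagonists give an increase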
Procedure, shortened: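 Stable HEK293T PCA line, ERα LBD 310-547 + ERβ LBD 263-489 fused to reporter fragments; 24 h treatment; fluorescence read by laser scanning cytometry; positive fitting direction relative to DMSO.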

Sequence of Estrogen receptor (Homo sapiens) + Estrogen receptor beta (Homo sapiens) (P03372 whole entry, looked up, the tested form may be a part): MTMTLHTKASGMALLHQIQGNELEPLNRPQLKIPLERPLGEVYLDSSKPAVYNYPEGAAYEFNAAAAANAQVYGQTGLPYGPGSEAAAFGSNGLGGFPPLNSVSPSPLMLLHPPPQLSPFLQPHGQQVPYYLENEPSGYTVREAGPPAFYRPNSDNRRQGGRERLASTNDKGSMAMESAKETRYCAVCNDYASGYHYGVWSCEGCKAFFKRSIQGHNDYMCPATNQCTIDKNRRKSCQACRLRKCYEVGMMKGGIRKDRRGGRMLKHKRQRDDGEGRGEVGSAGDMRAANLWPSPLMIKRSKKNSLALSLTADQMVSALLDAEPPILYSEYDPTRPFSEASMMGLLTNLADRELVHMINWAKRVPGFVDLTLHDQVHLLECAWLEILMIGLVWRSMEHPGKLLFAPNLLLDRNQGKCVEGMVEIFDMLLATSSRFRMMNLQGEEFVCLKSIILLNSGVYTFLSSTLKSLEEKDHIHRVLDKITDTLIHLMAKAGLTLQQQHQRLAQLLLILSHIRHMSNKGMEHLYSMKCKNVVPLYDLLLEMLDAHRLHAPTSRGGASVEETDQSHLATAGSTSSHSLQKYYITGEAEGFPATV
Sequence of Estrogen receptor (Homo sapiens) + Estrogen receptor beta (Homo sapiens) (Q92731 whole entry, looked up, the tested form may be a part): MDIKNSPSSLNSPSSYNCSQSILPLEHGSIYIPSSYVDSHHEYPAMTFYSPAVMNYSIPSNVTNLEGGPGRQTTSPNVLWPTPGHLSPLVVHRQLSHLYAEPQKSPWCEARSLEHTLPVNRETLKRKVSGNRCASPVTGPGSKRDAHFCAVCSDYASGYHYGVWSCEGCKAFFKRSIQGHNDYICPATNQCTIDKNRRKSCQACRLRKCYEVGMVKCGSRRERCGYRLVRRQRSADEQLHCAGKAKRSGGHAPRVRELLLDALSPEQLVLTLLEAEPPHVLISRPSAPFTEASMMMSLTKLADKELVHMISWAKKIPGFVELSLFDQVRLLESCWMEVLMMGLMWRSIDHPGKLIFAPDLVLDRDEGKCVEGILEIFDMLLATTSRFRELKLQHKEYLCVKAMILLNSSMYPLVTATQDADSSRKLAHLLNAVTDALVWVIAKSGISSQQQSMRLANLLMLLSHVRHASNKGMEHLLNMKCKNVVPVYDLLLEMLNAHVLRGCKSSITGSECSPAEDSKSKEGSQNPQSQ

Row | SMILES | outcome | AC50
11 | Cc1ccc(S(=O)(=O)NCl)cc1 | inactive | 
12 | CCCCCCC(C)OC(=O)CCCCC(=O)OC(C)CCCCCC (stereo unspecified) | inactive | 
13 | C1COCCN1 | inactive | 
14 | CC(Cc1ccc(O)c(O)c1)C(C)Cc1ccc(O)c(O)c1 (stereo unspecified) |  | 11.9 µM (active)
15 | CC(CCl)OP(=O)(OC(C)CCl)OC(C)CCl (stereo unspecified) | inactive | 
16 | Cc1cc(C)cc(O)c1 | inactive | 
17 | [Co] | inactive | 
18 | C(=C(c1ccccc1)c1ccccc1)c1ccccc1 |  | 29.3 µM (active)
19 | CCCCCCOC(=O)c1ccccc1 | inactive | 
20 | CCN(Cc1cccc(S(=O)(=O)O)c1)c1ccc(C(=C2C=CC(=[N+](CC)Cc3cccc(S(=O)(=O)O)c3)C=C2)c2ccc(O)cc2S(=O)(=O)[O-])cc1 | inactive | 
21 | CC/C=C\CCOC(C)=O | inactive | 
22 | COC(=O)C1CCC(C(=O)OC)CC1 (stereo unspecified) | inactive | 
23 | CCCCCCOC(=O)c1ccccc1O | inactive | 
24 | O=C(OCCOCCOCCOC(=O)c1ccccc1)c1ccccc1 | inactive | 
25 | CN(C)Cc1ccccc1O | inactive | 
26 | CCCCOc1ccc(N)cc1 |  | 68.7 µM (active)

target: Estrogen receptor beta (Homo sapiens) (UniProt Q92731); test: OT_ER_ERbERb_0480: Odyssey Thera (OT) 8-hour HEK293T Protein-Complementation Assay for Estrogen Receptor-beta/-beta Homodimer (AID 2283357);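 further: active means signal gain over DMSO baseline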
Procedure, shortened: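 Fluorescence intensity, nuclear for agonists and nuclear plus cytoplasmic for antagonists, was quantified by laser scanning cytometry versus vehicle after 8 h treatment. The cells were HEK293T stably carrying ER beta LBD fragment-complementation partners.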

Sequence of Estrogen receptor beta (Homo sapiens) (Q92731 whole entry, looked up, the tested form may be a part): as above

Row | SMILES | outcome | AC50
27 | Cc1ccc(S(=O)(=O)NCl)cc1 | inactive | 
28 | CCCCCCC(C)OC(=O)CCCCC(=O)OC(C)CCCCCC (stereo unspecified) | inactive | 
29 | C1COCCN1 | inactive | 
30 | CC(Cc1ccc(O)c(O)c1)C(C)Cc1ccc(O)c(O)c1 (stereo unspecified) |  | 11.9 µM (active)
31 | CC(CCl)OP(=O)(OC(C)CCl)OC(C)CCl (stereo unspecified) | inactive | 
32 | Cc1cc(C)cc(O)c1 | inactive | 
33 | [Co] | inactive | 
34 | C(=C(c1ccccc1)c1ccccc1)c1ccccc1 |  | 1.49 µM (active)
35 | CCCCCCOC(=O)c1ccccc1 | inactive | 
36 | CCN(Cc1cccc(S(=O)(=O)O)c1)c1ccc(C(=C2C=CC(=[N+](CC)Cc3cccc(S(=O)(=O)O)c3)C=C2)c2ccc(O)cc2S(=O)(=O)[O-])cc1 | inactive | 
37 | CC/C=C\CCOC(C)=O | inactive | 
38 | COC(=O)C1CCC(C(=O)OC)CC1 (stereo unspecified) | inactive | 
39 | CCCCCCOC(=O)c1ccccc1O | inactive | 
40 | CN(C)Cc1ccccc1O | inactive | 
41 | CCCCOc1ccc(N)cc1 | inactive | 

target: human Peroxisome Proliferator-activated Receptor alpha (PPARa), PPARA (gene 5465) (UniProt Q07869); test: NVS_NR_hPPARa: NovaScreen (NVS) Nuclear Receptor Binding Assay for human Peroxisome Proliferator-activated Receptor alpha (PPARa) (AID 2283359);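 further: activity means loss of TR-FRET signal versus DMSO baseline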
Procedure, shortened: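 Cell-free TR-FRET binding assay with extracted PPARα protein, read 1 h after dosing. Primary screen in duplicate at 25 uM, with actives retested in concentration series. Loss of signal versus DMSO.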

Sequence of human Peroxisome Proliferator-activated Receptor alpha (PPARa), PPARA (gene 5465) (Q07869 whole entry, looked up): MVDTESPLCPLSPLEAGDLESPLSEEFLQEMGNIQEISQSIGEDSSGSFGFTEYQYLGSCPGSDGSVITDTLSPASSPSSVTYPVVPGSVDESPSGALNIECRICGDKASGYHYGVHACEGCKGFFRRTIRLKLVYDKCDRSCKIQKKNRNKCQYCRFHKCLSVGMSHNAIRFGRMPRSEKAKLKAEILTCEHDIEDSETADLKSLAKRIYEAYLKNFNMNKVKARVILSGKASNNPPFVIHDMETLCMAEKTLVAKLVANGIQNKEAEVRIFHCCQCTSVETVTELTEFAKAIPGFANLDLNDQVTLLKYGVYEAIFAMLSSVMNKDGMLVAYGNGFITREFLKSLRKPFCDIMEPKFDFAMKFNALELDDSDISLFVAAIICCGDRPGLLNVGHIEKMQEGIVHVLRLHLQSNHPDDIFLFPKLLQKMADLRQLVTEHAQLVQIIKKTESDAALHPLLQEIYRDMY

Row | SMILES | outcome | AC50
42 | CCCCC(CC)COP(=O)(O)OCC(CC)CCCC (stereo unspecified) | inactive | 
43 | CC(Cc1ccc(O)c(O)c1)C(C)Cc1ccc(O)c(O)c1 (stereo unspecified) |  | 4.6 µM (active)
44 | CNC(=S)NC | inactive | 

target: PGR (gene 5241) (UniProt P06401); test: NVS_NR_hPR: NovaScreen (NVS) Nuclear Receptor Binding Assay for human Progestron Receptor (PR) (AID 2283360);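 further: active means loss of bound radioligand signal versus DMSO baseline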
Procedure, shortened: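 T47D-derived receptor preparation, cell-free, with tritiated or iodinated radioligand displacement measured by scintillation 18 h post-dosing. Single 25 uM duplicate screen, then concentration series; signal loss relative to DMSO.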

Sequence of PGR (gene 5241) (P06401 whole entry, looked up): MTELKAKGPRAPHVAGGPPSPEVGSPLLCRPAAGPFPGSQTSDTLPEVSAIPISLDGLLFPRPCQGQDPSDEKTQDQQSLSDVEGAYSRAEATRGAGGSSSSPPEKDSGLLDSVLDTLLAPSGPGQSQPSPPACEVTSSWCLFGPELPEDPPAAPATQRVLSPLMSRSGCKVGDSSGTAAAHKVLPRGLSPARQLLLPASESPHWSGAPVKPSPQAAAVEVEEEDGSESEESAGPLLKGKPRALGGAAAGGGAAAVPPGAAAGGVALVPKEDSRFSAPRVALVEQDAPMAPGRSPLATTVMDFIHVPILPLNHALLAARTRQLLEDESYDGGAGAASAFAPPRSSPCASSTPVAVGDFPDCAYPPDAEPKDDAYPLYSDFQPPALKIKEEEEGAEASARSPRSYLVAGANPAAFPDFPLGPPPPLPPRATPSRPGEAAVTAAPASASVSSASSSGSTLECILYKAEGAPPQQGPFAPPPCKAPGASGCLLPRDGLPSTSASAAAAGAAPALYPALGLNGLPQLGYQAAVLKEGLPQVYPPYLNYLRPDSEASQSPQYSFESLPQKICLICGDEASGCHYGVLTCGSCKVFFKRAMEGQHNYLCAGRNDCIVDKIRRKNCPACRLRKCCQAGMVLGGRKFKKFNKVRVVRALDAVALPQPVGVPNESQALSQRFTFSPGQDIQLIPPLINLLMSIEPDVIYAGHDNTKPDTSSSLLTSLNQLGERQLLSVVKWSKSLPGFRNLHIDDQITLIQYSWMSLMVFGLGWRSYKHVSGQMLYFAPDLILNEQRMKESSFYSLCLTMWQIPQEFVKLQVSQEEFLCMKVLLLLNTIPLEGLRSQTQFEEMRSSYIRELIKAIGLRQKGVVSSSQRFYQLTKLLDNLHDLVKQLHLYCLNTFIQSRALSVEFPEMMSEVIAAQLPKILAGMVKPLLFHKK

Row | SMILES | outcome
45 | C#C[C@]1(O)CC[C@H]2[C@@H]3CCc4cc(OC)ccc4[C@H]3CC[C@@]21C | inactive
46 | CCCCNc1ccccc1 | inactive
47 | Nc1ccc(Oc2cccc(Oc3ccc(N)cc3)c2)cc1 | inactive

target: Glucocorticoid receptor (Homo sapiens) (UniProt P04150); test: NVS_NR_hGR: NovaScreen (NVS) Nuclear Receptor Binding Assay for human Glucocorticoid Receptor (GR) (AID 2283363);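 on AC50: activity is loss of specific radioligand binding signal relative to DMSO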
Procedure, shortened: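 Cell-free radioligand displacement assay on extracted human GR, read 16 h after dosing by filter-based scintillation counting. Screened in duplicate at 25 uM, then concentration series for actives; loss of signal versus DMSO baseline.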

Sequence of Glucocorticoid receptor (Homo sapiens) (P04150 whole entry, looked up): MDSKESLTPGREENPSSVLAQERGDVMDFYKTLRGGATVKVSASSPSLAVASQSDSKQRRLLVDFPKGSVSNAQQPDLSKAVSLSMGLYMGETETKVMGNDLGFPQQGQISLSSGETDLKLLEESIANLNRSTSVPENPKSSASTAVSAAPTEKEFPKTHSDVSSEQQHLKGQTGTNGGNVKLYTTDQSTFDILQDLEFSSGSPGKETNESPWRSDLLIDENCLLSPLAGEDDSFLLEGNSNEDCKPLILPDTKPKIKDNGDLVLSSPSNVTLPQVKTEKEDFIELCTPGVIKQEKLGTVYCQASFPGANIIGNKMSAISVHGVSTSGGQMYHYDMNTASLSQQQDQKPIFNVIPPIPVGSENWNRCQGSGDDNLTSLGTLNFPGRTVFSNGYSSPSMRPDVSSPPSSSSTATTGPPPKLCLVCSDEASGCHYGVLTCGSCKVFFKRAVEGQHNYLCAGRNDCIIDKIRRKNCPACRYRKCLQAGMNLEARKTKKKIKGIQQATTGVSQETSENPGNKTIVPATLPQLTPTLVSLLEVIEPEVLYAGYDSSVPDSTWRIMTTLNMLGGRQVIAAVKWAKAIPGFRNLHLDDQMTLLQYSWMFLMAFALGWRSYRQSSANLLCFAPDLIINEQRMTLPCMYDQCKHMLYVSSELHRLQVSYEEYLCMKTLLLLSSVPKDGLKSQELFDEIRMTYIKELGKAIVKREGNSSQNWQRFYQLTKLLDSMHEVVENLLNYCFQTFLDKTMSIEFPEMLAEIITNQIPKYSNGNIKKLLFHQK

Row | SMILES | AC50 | outcome
48 | CCCCC(CC)COP(=O)(O)OCC(CC)CCCC (stereo unspecified) | 8.04 µM (active) | 
49 | CC(Cc1ccc(O)c(O)c1)C(C)Cc1ccc(O)c(O)c1 (stereo unspecified) | 1.79 µM (active) | 
50 | Cc1cc(C)cc(O)c1 |  | inactive
51 | CNC(=S)NC |  | inactive
52 | C#C[C@]1(O)CC[C@H]2[C@@H]3CCc4cc(OC)ccc4[C@H]3CC[C@@]21C |  | inactive
53 | CCN(Cc1cccc(S(=O)(=O)O)c1)c1ccc(C(=C2C=CC(=[N+](CC)Cc3cccc(S(=O)(=O)O)c3)C=C2)c2ccc(O)cc2S(=O)(=O)[O-])cc1 | 11.5 µM (active) | 

target: Nuclear receptor subfamily 1 group I member 2 (Homo sapiens) (UniProt O75469); test: NVS_NR_hPXR: NovaScreen (NVS) Nuclear Receptor Binding Assay for human Pregnane X Receptor (PXR) (AID 2283365);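 further: a drop in FRET signal versus DMSO baseline means the compound binds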
Procedure, shortened: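 Human PXR protein, cell-free; compound added, incubated 2 h, TR-FRET read. Signal decrease vs DMSO = binding. Screened 25 uM duplicate, actives re-run as dilution series.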

Sequence of Nuclear receptor subfamily 1 group I member 2 (Homo sapiens) (O75469 whole entry, looked up): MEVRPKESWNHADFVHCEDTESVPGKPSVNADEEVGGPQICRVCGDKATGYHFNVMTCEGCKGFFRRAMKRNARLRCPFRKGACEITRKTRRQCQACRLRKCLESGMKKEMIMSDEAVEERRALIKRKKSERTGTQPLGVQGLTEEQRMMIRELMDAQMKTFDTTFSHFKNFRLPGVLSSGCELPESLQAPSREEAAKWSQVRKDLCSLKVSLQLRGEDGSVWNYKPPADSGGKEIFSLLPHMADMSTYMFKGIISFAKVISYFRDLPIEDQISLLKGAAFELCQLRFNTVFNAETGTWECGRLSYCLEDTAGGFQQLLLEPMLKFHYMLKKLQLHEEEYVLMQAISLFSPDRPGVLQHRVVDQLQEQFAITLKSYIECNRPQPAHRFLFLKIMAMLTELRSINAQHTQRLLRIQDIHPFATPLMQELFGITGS

Row | SMILES | outcome | AC50
54 | Cc1ccc(S(=O)(=O)NCl)cc1 | inactive | 
55 | CCCCC(CC)COP(=O)(O)OCC(CC)CCCC (stereo unspecified) | inactive | 
56 | CC(Cc1ccc(O)c(O)c1)C(C)Cc1ccc(O)c(O)c1 (stereo unspecified) |  | 5.16 µM (active)
57 | CC(CCl)OP(=O)(OC(C)CCl)OC(C)CCl (stereo unspecified) |  | 4.35 µM (active)
58 | O=S(=O)(O)c1ccc2ccccc2c1 | inactive | 
59 | CNC(=S)NC | inactive | 
60 | CCN(Cc1cccc(S(=O)(=O)O)c1)c1ccc(C(=C2C=CC(=[N+](CC)Cc3cccc(S(=O)(=O)O)c3)C=C2)c2ccc(O)cc2S(=O)(=O)[O-])cc1 |  | 2.41 µM (active)
61 | COC(=O)C1CCC(C(=O)OC)CC1 (stereo unspecified) | inactive | 
62 | CCCCCCOC(=O)c1ccccc1O | inactive | 
63 | O=C(OCCOCCOCCOC(=O)c1ccccc1)c1ccccc1 | inactive | 

system: guinea pig Dopamine Transporter (DAT), gene 100714898; test: NVS_TR_gDAT: NovaScreen (NVS) Transporter Assay for guinea pig Dopamine Transporter (DAT) (AID 2283369);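 further: active compounds lower bound radioligand signal relative to DMSO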
Procedure, shortened: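 Scintillation counts of filter-retained radioligand report binding to guinea pig striatal membranes after 2 h. Activity scored as signal loss relative to DMSO, first at 25 uM in duplicate, then in concentration series to 50 uM.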

Row | SMILES | AC50
64 | Oc1ccc(Nc2ccccc2)cc1 | 12.1 µM (active)
65 | CCN(CC)c1ccc2c(C)cc(=O)oc2c1 | 13.6 µM (active)
66 | CCCCCCCCCCCCCCCC[N+](C)(C)Cc1ccccc1 | 17.3 µM (active)
67 | Nc1ccc(Oc2cccc(Oc3ccc(N)cc3)c2)cc1 | 3.46 µM (active)

target: Peroxisome proliferator-activated receptor gamma (Homo sapiens) (UniProt P37231); test: NVS_NR_hPPARg: NovaScreen (NVS) Nuclear Receptor Binding Assay for human Peroxisome Proliferator-activated Receptor gamma (PPARg) (AID 2283370)
Procedure, shortened: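 Chemicals were tested first in duplicate at 25 uM, then in concentration series if active. Binding to cell-free PPARg protein was measured by fluorescence polarization after 2 h, with loss of signal scored against DMSO.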

Sequence of Peroxisome proliferator-activated receptor gamma (Homo sapiens) (P37231 whole entry, looked up): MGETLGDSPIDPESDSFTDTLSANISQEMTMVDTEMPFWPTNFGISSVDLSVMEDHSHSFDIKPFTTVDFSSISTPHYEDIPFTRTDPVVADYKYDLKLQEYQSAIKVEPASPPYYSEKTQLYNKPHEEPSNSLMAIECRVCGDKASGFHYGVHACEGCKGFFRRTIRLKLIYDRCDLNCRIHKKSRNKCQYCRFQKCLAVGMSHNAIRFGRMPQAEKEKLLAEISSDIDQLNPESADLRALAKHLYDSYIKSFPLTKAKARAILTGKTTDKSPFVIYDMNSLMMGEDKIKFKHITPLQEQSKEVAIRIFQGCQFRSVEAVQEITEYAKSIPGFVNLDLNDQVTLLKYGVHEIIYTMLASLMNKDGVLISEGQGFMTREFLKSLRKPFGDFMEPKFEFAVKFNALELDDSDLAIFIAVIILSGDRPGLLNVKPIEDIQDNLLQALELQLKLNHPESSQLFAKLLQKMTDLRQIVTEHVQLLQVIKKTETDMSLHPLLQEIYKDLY

Row | SMILES | outcome | AC50
68 | CCCCC(CC)COP(=O)(O)OCC(CC)CCCC (stereo unspecified) | inactive | 
69 | CC(Cc1ccc(O)c(O)c1)C(C)Cc1ccc(O)c(O)c1 (stereo unspecified) |  | 4.91 µM (active)
70 | CC(CCl)OP(=O)(OC(C)CCl)OC(C)CCl (stereo unspecified) | inactive | 
71 | CCN(Cc1cccc(S(=O)(=O)O)c1)c1ccc(C(=C2C=CC(=[N+](CC)Cc3cccc(S(=O)(=O)O)c3)C=C2)c2ccc(O)cc2S(=O)(=O)[O-])cc1 |  | 8.78 µM (active)
